# Test results reported in ChEMBL document CHEMBL3988442, “University of Dundee, Small-Polar-MMV Screening Library” (2021).
# The whole screen tested about 48,000 compounds, of which about 13,000 (27%) showed an effect of 50% or more. This is one part of the list.
# Tested on: Wolbachia pipientis
# Assay: Anti-Wolbachia Cell-Based Screen
# Assay type: functional
# Design: scale not given: in the data most compounds retested in dose-response had high values
# Details: 5 µM
row,Structure (SMILES),Percent Effect [%]
1,CCn1nc(C)c(S(=O)(=O)Nc2ccccc2C(=O)OC)c1C,-6.756
2,COc1ccc(NC(=O)Nc2c(O)c3ccccc3oc2=O)cc1,106
3,COC(=O)[C@@H]1CN(C(=O)NC(C)C)CCN1S(=O)(=O)c1ccccc1,-0.3484
4,COc1ncccc1NC(=O)N1CCCC(CNC(=O)OC(C)(C)C)C1 (stereo not drawn),1.374
5,Cc1cc(NCc2nnc3n2CCC3)n2nc(C)c(C)c2n1,8.542
6,CNS(=O)(=O)c1ccc(CNC(=O)c2cc(C)no2)cc1,3.551
7,O=C(c1cc(-c2ccn(CC3CC3)n2)n2ccccc12)N1CCCO1,-14.88
8,Cc1cccc(CN2CC[C@H]3CO[C@H](CNC(=O)N(C)C)[C@H]3C2)c1.O=C(O)C(F)(F)F,-5.522
9,Cc1cc(C(=O)N2CCCC3(COCCN(c4ncccn4)C3)C2)[nH]n1.O=C(O)C(F)(F)F.O=C(O)C(F)(F)F (stereo not drawn),-11.88
10,CC(=O)NC1CCN(c2nc(N(C)C)nc3c2CCCC3)CC1,10.24
11,CCN(C)C1COC2(CCN(C(=O)c3cccc(Cl)c3)CC2)C1.O=C(O)C(F)(F)F (stereo not drawn),-32.01
12,CCn1cnnc1C1CCN(C(=O)C(OC)c2ccccc2)CC1 (stereo not drawn),-2.664
13,C1CC(CN2C[C@H]3CC[C@@H]2CN(Cc2nnc(C4CC4)o2)C3)C1,1.497
14,Cc1nc(N2CCN(C(=O)C(C)(C)C)CC2)cc(-n2cnc(C)c2C)n1,-0.05678
15,CCn1ccnc1SCCn1cnc2ccsc2c1=O,-20.68
16,Cc1nc([C@@H]2C[C@@H]3CCN(Cc4cnn(C)c4)C[C@H]3O2)sc1C,-0.8686
17,CCn1c(C2CCCN(C(=O)c3ccc[nH]3)C2)nn(CCN(C)C)c1=O (stereo not drawn),-8.209
18,C1CCC(CNC2CCSCC2)(N2CCOCC2)CC1,-18.78
19,O=C(NCCN1CCCCC1)c1nc(-c2ccc3cc[nH]c3c2)no1,1.073
20,CN(C)CCN1CCC2(CC1)CN(Cc1cccnc1)C(=O)CO2.O=C(O)C(F)(F)F.O=C(O)C(F)(F)F.O=C(O)C(F)(F)F,106.6
21,CN(C)S(=O)(=O)c1ccc(F)c(NC(=O)COCC2CC2)c1,-1.216
22,NC(=O)c1ccccc1Oc1cnc(C2CCCN2)cn1 (stereo not drawn),134.2
23,COCc1nc(N(C)CCSc2ccccc2)c2cnn(C)c2n1,-20.02

row,Structure (SMILES),Percent Effect [%]
1,Cc1cc(CN2CCN(c3ccc4nncn4n3)C(C)C2)on1 (stereo not drawn),105.9
2,COc1cccc(C2CC(=O)Nc3c2c(=O)n(C)c2ncnn32)c1 (stereo not drawn),109.5
3,O=C(NCCc1ccc(Cl)s1)NCc1nnc2n1CCC2,3.587
4,CCS(=O)(=O)N1CCCC(c2nccn2Cc2ccccn2)C1 (stereo not drawn),-4.348
5,CC(C)c1ncc(C(=O)N2CCOCC2CC(=O)c2ccco2)s1 (stereo not drawn),131.2
6,CN1CCc2c(NC(=O)NCc3ccccc3Cl)cccc21,-4.639
7,Cc1cn[nH]c1C1COCCN1C(=O)c1ccc2[nH]nnc2c1 (stereo not drawn),120.8
8,Cc1cc(C)n(CNc2nonc2C(N)=O)n1,109.2
9,O=C(c1ccc(NC2CC2)nc1)N1CCCC(n2cccn2)C1 (stereo not drawn),-7.453
10,CCN(CC)C(=O)[C@@H]1C[C@@H](NC(=O)c2ccn(C(C)(C)C)c2)CN1C,-2.553
11,Cc1cccc(Oc2ccccc2CNC(=O)C2CCNC(=O)C2)c1 (stereo not drawn),104.5
12,CNC(=O)c1cccc(CC2COCCN(Cc3ccc(C)o3)C2)n1 (stereo not drawn),193.8
13,Cc1ccc(OCCCNC(=O)Cc2nc3ncccn3n2)cc1,-3.394
14,Cc1cccc(S(=O)(=O)N2C[C@@H]3OCCN(C(C)C)[C@@H]3C2)c1,-15.31
15,O=C(NCC1CC1)C1CN(C(=O)c2cccnc2)CC12CCOCC2 (stereo not drawn),0.4189
16,Cc1cc(C(=O)N[C@H]2CC[C@@]3(CCC(=O)N3)CC2)no1,-22.87
17,Cn1cc(CN2CC[C@@H]3[C@@H](CCC(=O)N3CCC3=CCCCC3)C2)cn1,-6.139
18,NC(=O)C1CCN(CCc2ccc(NCc3cscn3)cc2)CC1,0.9786
19,COCCn1cnc(-c2nc(C(=O)N3CCOCC3)c3ccccn23)c1,-9.685
20,Cc1ccccc1-n1cnnc1SCC1CCCCO1 (stereo not drawn),0.1895
21,CN(C)[C@@H]1CCN(C(=O)c2ccco2)[C@H]1Cc1cnn(C)c1.O=C(O)C(F)(F)F,-8.002
22,N#CCSCCCN1CCCN(C(=O)c2ccccc2)CC1,13.73
23,Cc1noc(C)c1CN1CCCCC1c1nc(-c2ccccc2)no1 (stereo not drawn),11.76

row,Structure (SMILES),Percent Effect [%]
1,CC(C)c1noc(CN2CCN(C(=O)c3ccccc3F)CC2)n1,4.935
2,Cc1nc2ccccn2c1CN(Cc1cccnc1)CC1CCCO1 (stereo not drawn),-2.807
3,CCOCc1nn(CC2CC2)c2c1CN(Cc1cccs1)CC2.O=C(O)C(F)(F)F.O=C(O)C(F)(F)F,105
4,Cc1nc(N2CCOCC2)nc(C)c1NC(=O)c1ccco1,3.58
5,Cc1ccc(N2CCO[C@@H]3CN(Cc4cccc(C)n4)CC[C@@H]3C2)nn1,0.9995
6,Cc1ccc2nc(NCCCN3CCCCCC3=O)n(C)c(=O)c2c1,5.904
7,Cc1nn(C)c(C)c1CCC(=O)N1CC(c2cccnc2)C1,23.02
8,CN(C)CCCNC(=O)c1ccccc1NC(=O)c1cc(Cl)ccc1Cl,87.51
9,COc1cc(NC(=O)N(C)C(C2CC2)C2CC2)ncn1,-1.888
10,CN(C)C(=O)c1cccc(CN2CCOC(Cn3cccn3)C2)c1 (stereo not drawn),104.7
11,CCN1CCC(CC(=O)N2CCCCC2CCn2cccn2)CC1 (stereo not drawn),1.727
12,Cc1cc(N(C)CCn2ccnc2C)n2nccc2n1,3.132
13,Cc1cccc(C2(NC(=O)CCN3C(=O)CCC3=O)CCCC2)c1,-3.276
14,COCCCn1cnnc1C(C)NC(=O)c1[nH]c2ccc(C)cc2c1C (stereo not drawn),21.75
15,CCCOCC(=O)NS(=O)(=O)c1ccc2c(c1)OCCCO2,-2.018
16,COC(=O)C1CCN(C(=O)CN2CCN(c3cccc(C)c3)CC2)CC1,-8.309
17,CCC1c2ccc(C)n2CCN1C(=O)Cn1cnc2sc(C)cc2c1=O (stereo not drawn),132.6
18,COCCNC(=O)[C@@H]1CC[C@@H]2[C@@H](CCN2Cc2cnn(C)c2)O1,-9.722
19,COc1ncccc1NC(=O)C1CCN(S(C)(=O)=O)CC1,9.079
20,CCSc1ncc(CN2CCN(c3nc(C)cnc3C)CC2)cn1,-7.047
21,COc1ccc2nnc(CCC(=O)Nc3nc(C)c(C)s3)n2n1,119
22,OCC1(CC2CCCCO2)CCN(c2cnc3ccccc3n2)CC1 (stereo not drawn),-13.06
